Our source for the binding signal values is article PMC7862700, “An all-to-all approach to the identification of sequence-specific readers for epigenetic DNA modifications on cytosine”.

Holding throughout (assay): DAPPL (digital affinity profiling via proximity ligation, sequencing); 10 mM Tris-HCl pH 7.5, 50 mM NaCl, 1 mM DTT, 4% glycerol, room temperature, 30 min; GST-TFs on glutathione beads, 16-mer random dsDNA library, 0.1% formaldehyde crosslink after washing; high values mean tight binding
What all share (details): protein: recombinant; tags: N-terminal GST; dsDNA, one strand shown

One test concerns the target T1, FEV (Homo sapiens, UniProt Q99581 1-238).
T1 sequence: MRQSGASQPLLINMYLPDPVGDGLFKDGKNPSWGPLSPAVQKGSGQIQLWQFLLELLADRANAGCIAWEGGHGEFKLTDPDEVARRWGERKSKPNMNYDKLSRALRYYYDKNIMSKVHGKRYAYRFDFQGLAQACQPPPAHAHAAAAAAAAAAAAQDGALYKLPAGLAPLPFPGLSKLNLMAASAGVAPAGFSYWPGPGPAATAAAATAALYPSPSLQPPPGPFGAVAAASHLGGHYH
A digest of the protocol:
(§1)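 In yeast, human transcription factors were expressed with a GST fusion, then pulled down on glutathione beads and given DNA barcodes. Pooled with a tag-only sample, they were exposed to 200 nmole of a 16-mer random double-stranded DNA library (Tris/NaCl/DTT/glycerol buffer, room temperature, 30 min), washed, crosslinked with 0.1% formaldehyde, proximity-ligated using BsaI/T4 ligase for 1 h at 37 °C, PCR-amplified and read on an Illumina NextSeq500. Each hexamer's frequency of reads for a factor, divided by the matching frequency for the tag-only sample, gives the binding signal.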

A further test addresses ETV5 (Homo sapiens, UniProt P41161 1-510). The method in brief:
as §1

For a further test, the target named is T2, SPIC (Homo sapiens, UniProt Q8N5J4 1-248).
T2 sequence: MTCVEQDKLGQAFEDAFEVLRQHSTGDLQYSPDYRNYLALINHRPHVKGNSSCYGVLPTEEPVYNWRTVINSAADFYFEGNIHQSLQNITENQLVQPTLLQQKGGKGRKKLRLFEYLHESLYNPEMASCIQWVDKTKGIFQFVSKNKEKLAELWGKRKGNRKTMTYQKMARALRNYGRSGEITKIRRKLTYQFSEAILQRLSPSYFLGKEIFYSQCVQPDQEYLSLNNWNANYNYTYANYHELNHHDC
The method in brief: as §1

The target of the next test is ELF4 (Homo sapiens, UniProt Q99607 1-663). The method in brief:
as §1

The next test addresses T3, ELK4 (Homo sapiens, UniProt P28324-2 1-405).
T3 sequence: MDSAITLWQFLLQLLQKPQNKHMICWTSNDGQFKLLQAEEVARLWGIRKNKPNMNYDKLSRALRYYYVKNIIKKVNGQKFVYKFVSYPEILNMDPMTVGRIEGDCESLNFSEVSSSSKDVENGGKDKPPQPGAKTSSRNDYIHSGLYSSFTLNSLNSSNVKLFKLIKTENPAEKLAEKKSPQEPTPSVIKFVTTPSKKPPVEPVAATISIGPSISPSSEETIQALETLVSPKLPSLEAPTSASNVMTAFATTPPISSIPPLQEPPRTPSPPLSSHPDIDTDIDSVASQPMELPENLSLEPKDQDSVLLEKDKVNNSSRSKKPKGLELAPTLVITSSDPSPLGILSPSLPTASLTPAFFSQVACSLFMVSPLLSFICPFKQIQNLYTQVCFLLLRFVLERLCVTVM
The method in brief: as §1

The target in a further test is T4, ETV2 (Homo sapiens, UniProt O00321 1-342).
T4 sequence: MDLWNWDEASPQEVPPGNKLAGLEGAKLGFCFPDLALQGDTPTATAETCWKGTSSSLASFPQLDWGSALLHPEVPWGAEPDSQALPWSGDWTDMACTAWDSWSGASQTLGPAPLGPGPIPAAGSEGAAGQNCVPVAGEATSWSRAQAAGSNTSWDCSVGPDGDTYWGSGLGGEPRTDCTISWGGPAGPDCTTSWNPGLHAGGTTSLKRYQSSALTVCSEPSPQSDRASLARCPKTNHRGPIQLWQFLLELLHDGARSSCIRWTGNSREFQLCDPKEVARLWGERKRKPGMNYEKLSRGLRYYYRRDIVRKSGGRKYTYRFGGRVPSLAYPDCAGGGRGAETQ
The method in brief: as §1

Another test deals with T5, ELF3 (Homo sapiens, UniProt P78545 1-371).
T5 sequence: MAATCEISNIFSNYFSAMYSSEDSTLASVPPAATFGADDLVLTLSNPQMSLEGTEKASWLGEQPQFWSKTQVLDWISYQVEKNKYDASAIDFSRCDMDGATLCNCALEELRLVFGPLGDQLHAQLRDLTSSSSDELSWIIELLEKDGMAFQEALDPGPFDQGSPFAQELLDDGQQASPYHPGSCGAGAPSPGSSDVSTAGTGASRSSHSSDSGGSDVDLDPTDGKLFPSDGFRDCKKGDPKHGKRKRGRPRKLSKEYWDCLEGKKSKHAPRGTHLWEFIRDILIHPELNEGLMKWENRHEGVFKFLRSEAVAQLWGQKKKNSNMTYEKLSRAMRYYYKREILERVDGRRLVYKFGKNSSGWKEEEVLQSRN
The method in brief: as §1

Another test addresses ETV1 (Homo sapiens, UniProt P50549 1-477). A digest of the protocol: as §1

ELF4, sequence (Q99607 whole entry): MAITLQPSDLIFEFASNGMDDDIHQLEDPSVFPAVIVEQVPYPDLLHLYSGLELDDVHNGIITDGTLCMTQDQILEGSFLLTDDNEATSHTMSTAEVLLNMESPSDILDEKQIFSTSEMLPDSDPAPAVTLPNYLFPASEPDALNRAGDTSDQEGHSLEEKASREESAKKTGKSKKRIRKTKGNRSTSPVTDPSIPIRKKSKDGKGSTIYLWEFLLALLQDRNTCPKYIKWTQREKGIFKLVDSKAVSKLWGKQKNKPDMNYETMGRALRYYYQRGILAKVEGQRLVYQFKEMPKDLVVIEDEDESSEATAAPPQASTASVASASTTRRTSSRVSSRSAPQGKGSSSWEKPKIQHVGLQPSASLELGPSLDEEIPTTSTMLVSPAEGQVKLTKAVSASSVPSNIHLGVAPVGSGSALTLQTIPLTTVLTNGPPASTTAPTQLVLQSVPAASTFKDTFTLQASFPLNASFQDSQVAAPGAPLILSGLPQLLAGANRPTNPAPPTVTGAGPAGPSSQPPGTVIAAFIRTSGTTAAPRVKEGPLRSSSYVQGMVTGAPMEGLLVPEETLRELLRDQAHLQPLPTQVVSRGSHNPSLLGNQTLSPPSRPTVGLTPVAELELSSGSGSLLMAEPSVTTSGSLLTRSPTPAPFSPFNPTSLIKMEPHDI
ETV5, sequence (P41161 whole entry): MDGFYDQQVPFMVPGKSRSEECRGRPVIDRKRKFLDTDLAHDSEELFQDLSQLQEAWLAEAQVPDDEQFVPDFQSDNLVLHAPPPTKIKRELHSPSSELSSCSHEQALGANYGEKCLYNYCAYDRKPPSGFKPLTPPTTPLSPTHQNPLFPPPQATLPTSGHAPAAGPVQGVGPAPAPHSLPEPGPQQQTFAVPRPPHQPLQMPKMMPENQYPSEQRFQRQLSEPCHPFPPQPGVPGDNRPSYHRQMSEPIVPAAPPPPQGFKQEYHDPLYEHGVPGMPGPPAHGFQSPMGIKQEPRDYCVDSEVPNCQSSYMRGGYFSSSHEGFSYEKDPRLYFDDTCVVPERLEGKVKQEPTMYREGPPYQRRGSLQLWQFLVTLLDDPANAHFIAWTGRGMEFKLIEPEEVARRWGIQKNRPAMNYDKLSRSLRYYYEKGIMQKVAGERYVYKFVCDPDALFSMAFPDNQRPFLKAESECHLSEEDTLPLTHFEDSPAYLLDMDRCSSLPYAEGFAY
ETV1, sequence (P50549 whole entry): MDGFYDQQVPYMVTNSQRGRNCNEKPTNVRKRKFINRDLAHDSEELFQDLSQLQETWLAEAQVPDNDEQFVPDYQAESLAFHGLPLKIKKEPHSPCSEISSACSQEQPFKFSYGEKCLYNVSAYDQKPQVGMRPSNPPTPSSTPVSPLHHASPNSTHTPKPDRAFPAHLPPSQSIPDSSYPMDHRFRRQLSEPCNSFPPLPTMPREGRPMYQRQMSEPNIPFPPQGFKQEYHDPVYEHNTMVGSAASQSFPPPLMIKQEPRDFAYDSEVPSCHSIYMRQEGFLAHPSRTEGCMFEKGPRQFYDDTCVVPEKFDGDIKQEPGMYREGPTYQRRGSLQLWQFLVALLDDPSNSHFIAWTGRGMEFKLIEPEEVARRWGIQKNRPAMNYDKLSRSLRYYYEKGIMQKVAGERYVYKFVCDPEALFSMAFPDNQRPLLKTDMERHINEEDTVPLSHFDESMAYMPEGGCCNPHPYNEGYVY

Regarding AACAGG, the binding signal in the test with FEV was 1.16 fold enrichment (6-mer frequency, TF over GST control); with ETV5, 1.27 fold enrichment (6-mer frequency, TF over GST control); with SPIC, 1.15 fold enrichment (6-mer frequency, TF over GST control); with ELF4, 1.08 fold enrichment (6-mer frequency, TF over GST control); with ELK4 it was 1.09 fold enrichment (6-mer frequency, TF over GST control); in the test with ETV2, 1.03 fold enrichment (6-mer frequency, TF over GST control). The binding signal with ELF3 was 1.15 fold enrichment (6-mer frequency, TF over GST control); with ETV1, 1.18 fold enrichment (6-mer frequency, TF over GST control).
On to TCCGGG, for which the binding signal with FEV was 1.36 fold enrichment (6-mer frequency, TF over GST control); with ETV5 it was 1.69 fold enrichment (6-mer frequency, TF over GST control); in the test with SPIC, 1.63 fold enrichment (6-mer frequency, TF over GST control); in the test with ELF4, 1.41 fold enrichment (6-mer frequency, TF over GST control); with ELK4 it was 1.37 fold enrichment (6-mer frequency, TF over GST control); with ETV2 it was 1.5 fold enrichment (6-mer frequency, TF over GST control). In addition, the binding signal was 1.41 fold enrichment (6-mer frequency, TF over GST control) in the test with ELF3 and 1.59 fold enrichment (6-mer frequency, TF over GST control) in the test with ETV1.
On to GCACAT, for which the binding signal with FEV is 1.23 fold enrichment (6-mer frequency, TF over GST control); in the test with ETV5 it was 1.2 fold enrichment (6-mer frequency, TF over GST control); in the test with SPIC it was 1.14 fold enrichment (6-mer frequency, TF over GST control); with ELF4 it was 1.12 fold enrichment (6-mer frequency, TF over GST control); in the test with ELK4, 1.06 fold enrichment (6-mer frequency, TF over GST control); with ETV2, 1.09 fold enrichment (6-mer frequency, TF over GST control). Besides, the binding signal is 1.11 fold enrichment (6-mer frequency, TF over GST control) with ELF3 and 1.1 fold enrichment (6-mer frequency, TF over GST control) with ETV1.
AGTGGC: the binding signal with FEV is 1.43 fold enrichment (6-mer frequency, TF over GST control); with ETV5 it was 1.24 fold enrichment (6-mer frequency, TF over GST control); in the test with SPIC, 1.16 fold enrichment (6-mer frequency, TF over GST control); with ELF4, 1.19 fold enrichment (6-mer frequency, TF over GST control); with ELK4 it was 1.24 fold enrichment (6-mer frequency, TF over GST control); with ETV2, 1.18 fold enrichment (6-mer frequency, TF over GST control). Moreover, the binding signal was 1.36 fold enrichment (6-mer frequency, TF over GST control) in the test with ELF3 and 1.16 fold enrichment (6-mer frequency, TF over GST control) with ETV1.
As to CACATC, the binding signal in the test with FEV was 1.71 fold enrichment (6-mer frequency, TF over GST control); in the test with ETV5, 1.5 fold enrichment (6-mer frequency, TF over GST control); with SPIC, 1.31 fold enrichment (6-mer frequency, TF over GST control); with ELF4, 1.36 fold enrichment (6-mer frequency, TF over GST control); with ELK4, 1.45 fold enrichment (6-mer frequency, TF over GST control); with ETV2 it was 1.44 fold enrichment (6-mer frequency, TF over GST control). The binding signal with ELF3 is 1.34 fold enrichment (6-mer frequency, TF over GST control); with ETV1, 1.38 fold enrichment (6-mer frequency, TF over GST control).
With GACATC, the binding signal is 1.73 fold enrichment (6-mer frequency, TF over GST control) with FEV; 1.3 fold enrichment (6-mer frequency, TF over GST control) with ETV5; 1.26 fold enrichment (6-mer frequency, TF over GST control) with SPIC; 1.26 fold enrichment (6-mer frequency, TF over GST control) in the test with ELF4; 1.34 fold enrichment (6-mer frequency, TF over GST control) with ELK4; 1.31 fold enrichment (6-mer frequency, TF over GST control) in the test with ETV2. For the same sequence, the binding signal with ELF3 was 1.23 fold enrichment (6-mer frequency, TF over GST control); with ETV1 it was 1.33 fold enrichment (6-mer frequency, TF over GST control).
Regarding TGTCCA, the binding signal is 1.11 fold enrichment (6-mer frequency, TF over GST control) in the test with FEV; 1.15 fold enrichment (6-mer frequency, TF over GST control) with ETV5; 1.17 fold enrichment (6-mer frequency, TF over GST control) with SPIC; 1.16 fold enrichment (6-mer frequency, TF over GST control) in the test with ELF4; 1.11 fold enrichment (6-mer frequency, TF over GST control) with ELK4; 1.3 fold enrichment (6-mer frequency, TF over GST control) in the test with ETV2. The binding signal in the test with ELF3 is 1.06 fold enrichment (6-mer frequency, TF over GST control); with ETV1, 1.04 fold enrichment (6-mer frequency, TF over GST control).
On to GTATAC, for which the binding signal is 1.2 fold enrichment (6-mer frequency, TF over GST control) with FEV; 1.24 fold enrichment (6-mer frequency, TF over GST control) with ETV5; 1.2 fold enrichment (6-mer frequency, TF over GST control) with SPIC; 1.3 fold enrichment (6-mer frequency, TF over GST control) in the test with ELF4; 1.29 fold enrichment (6-mer frequency, TF over GST control) in the test with ELK4; 1.1 fold enrichment (6-mer frequency, TF over GST control) with ETV2. In addition, the binding signal is 1.18 fold enrichment (6-mer frequency, TF over GST control) with ELF3 and 1.31 fold enrichment (6-mer frequency, TF over GST control) with ETV1.
